Compound activity (PubChem)
Pin1 inhibitor: qHTS Assay to Find Inhibitors of Pin1; 390,000 tested, 0.009% active; Potency, µM (titrated, usually from 115 µM), for inactives: top-dose activity, negative = inhibition, usual class: inhibitors; Pin1 FP peptide displacement, HiFluor488, 10 min; active = well fitted inhibition curve with a large enough effect in the polarisation, with a control signal flat, not every such curve was filed as active; inconclusive = small, poorly fitted or top-dose-only effect, or effect the other way, or a change in a side signal; inactive = no such curve, though single readings can be large or run the other way; the % refers to the polarisation; note: potency is the fitted concentration of half-maximal effect
Target sequence (Q13526 whole entry, looked up): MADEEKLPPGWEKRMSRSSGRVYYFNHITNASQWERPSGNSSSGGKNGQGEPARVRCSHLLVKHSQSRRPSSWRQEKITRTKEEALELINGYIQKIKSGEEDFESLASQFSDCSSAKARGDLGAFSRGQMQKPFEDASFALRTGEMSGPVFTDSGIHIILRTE
PI4K2A inh: qHTS for small molecular inhibitors of PI4K2A; purified PI4K2A, ADP-Glo luminescence, 1 h; active compounds read low; activity change, negative = inhibition, % at 76.9 µM; 420,000 tested, 0.13% active; Phosphatidylinositol 4-kinase type 2-alpha (Homo sapiens), Q9BTU6; in the data active = activity change below about -50%; inconclusive = mostly about -30% to -49%;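 note: -100% = wells without enzyme as full effect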
Target sequence (Q9BTU6 whole entry, looked up): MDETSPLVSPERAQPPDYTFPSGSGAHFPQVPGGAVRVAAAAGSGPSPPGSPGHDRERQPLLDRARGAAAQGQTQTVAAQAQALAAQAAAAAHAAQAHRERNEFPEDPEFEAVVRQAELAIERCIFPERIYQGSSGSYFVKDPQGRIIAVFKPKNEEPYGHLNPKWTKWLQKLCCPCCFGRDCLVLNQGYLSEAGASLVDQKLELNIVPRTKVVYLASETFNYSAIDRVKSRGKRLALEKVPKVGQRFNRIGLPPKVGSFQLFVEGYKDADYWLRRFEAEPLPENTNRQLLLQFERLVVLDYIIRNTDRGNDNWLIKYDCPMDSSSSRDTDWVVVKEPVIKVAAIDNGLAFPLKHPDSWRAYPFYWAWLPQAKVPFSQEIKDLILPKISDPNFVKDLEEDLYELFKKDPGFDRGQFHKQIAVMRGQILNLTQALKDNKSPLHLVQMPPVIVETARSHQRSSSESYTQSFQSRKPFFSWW
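ADP-Glo luminescence measured ADP generated by PI4K2A enzyme (4 ug/mL before mixing) with 1.2 mM PI substrate (pre-mix) and 300 microM ATP (pre-mix). Tris pH7.5 buffer with MgCl2, Triton X-100; 1 h reaction at ambient temperature.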
PI5P4K alpha inh: qHTS for Inhibitors of phosphatidylinositol 5-phosphate 4-kinase (PI5P4K); AID 652105, 2013; Phosphatidylinositol 5-phosphate 4-kinase type-2 alpha (Homo sapiens), P48426; max response, %; PI5P4Kalpha enzyme, ADP-Glo luminescence, 60 min; active compounds read low; 330,000 tested, 1.2% active; active = max response of -50% or lower; inconclusive = between -30% and -50%; inactive = -30% or higher; note: value at the top dose of about 77 µM
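Quantitative HTS of the MLSMR library against PI5P4Kalpha with substrate. ATP added last at 5 microM final; room temperature, 60 minutes. Remaining ATP depleted, ADP converted and read as luminescence.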
RGS12 GoLoco inh: qHTS Assay for Inhibitors of RGS12 GoLoco Motif Activity (Red Fluorophore); Guanine nucleotide-binding protein G(i) subunit alpha-1 (Homo sapiens), P63096; AID 880, 2007; 230,000 tested, 0.44% active; Gai1:RGS12 GoLoco peptide FP, rhodamine, 10 min; Potency, µM (titrated, usually from 61.6 µM), without a hit: top-dose activity, negative = inhibition, most hits filed as inhibitors; active = well fitted inhibition curve with a large enough effect, not every such curve was filed as active; inactive = no such curve, though single readings can be large or run the other way; note: potency is the fitted concentration of half-maximal effect; nearly all actives have a fitted effect of over 30% in size
Tb PGK inh: qHTS Assay to Find Inhibitors of Phosphoglycerate Kinase; Potency, µM (highest dose often 57.5 µM), for inactives: at the top dose activity change, negative = inhibition, hits mostly inhibitors; PGK/GAPDH coupled, Kinase-Glo luminescence, 60 min; 380,000 tested, 0.043% active; Phosphoglycerate kinase, glycosomal (Trypanosoma brucei brucei), P07378; note: potency is the fitted concentration of half-maximal effect; nearly all actives have a fitted effect of over 60% in size
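Recombinant glycosomal PGK reaction used 1,3-bisphosphoglycerate generated in-well by GAPDH (100nM final) in 100mM TEA pH 7.6, 5mM MgCl2, 0.01% Tween-20. After 60 minutes at room temperature, ATP was read by Kinase-Glo Plus luminescence end-point.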
GCN5L2 inh: qHTS Assay for Inhibitors of GCN5L2. 390,000 tested, 0.21% active. AID 504327, 2011. Potency, µM (titrated, usually from 58.9 µM), inactives show top-dose activity change, negative = inhibition, actives largely listed as inhibitors. Histone acetyltransferase KAT2A (Homo sapiens), Q92830. GCN5L2 HAT assay, ThioGlo1 CoA-SH fluorescence; note: potency is the fitted concentration of half-maximal effect
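GCN5L2 (20nM final) in 50mM HEPES, 0.1mM EDTA pH 7.5, 0.01% Tween-20 was preincubated 15 min at room temperature with compound, then given ThioGlo1 (50uM), H3(1-25) peptide (75uM) and acetyl-CoA (70uM); CoA-thiol fluorescence (Ex340/Em540) was read at 0 and 20 min.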
Starred values were filed as active, the others as inactive; i = inactive; u = inconclusive; x = no result shown; ! = a repeat was not active; [ ] = another dose, or the depositor's remark. Hits are enriched below; roughly 1.2% of the tested compounds scored in any of these assays. Unless noted, calls come from the whole dose curve; as a rule, active = well fitted curve in the direction sought with a large enough effect; inconclusive = small, poorly fitted or top-dose-only effect, or another doubt; inactive = no such curve, though single readings can be large; an effect the other way counts as inactive or inconclusive. Unless noted, % is set by controls: 0 for no effect and ±100 for the full control effect.

SMILES	Pin1 inhibitor	PI4K2A inh	PI5P4K alpha inh	RGS12 GoLoco inh	Tb PGK inh	GCN5L2 inh
COc1ccc(CN2CCNC(=O)C2CC(=O)N(C)Cc2nccn2C)cc1OC (stereo unspecified)	-9.1%	0.9	-8.0	-3.1%	-2.4%	-2.5%
CC1(C)CCC(C)(C)c2cc([S+](=O)([O-])N3CCN([S+](=O)([O-])c4c(F)cccc4F)CC3)ccc21	10.7%	x	x	x	x	x
Cc1cccc(N2CCN(C(=O)Cn3sc4nc(C)cc(C)c4c3=O)CC2C)c1 (stereo unspecified)	16.8%	-4.5	-55.3*	1.41µM*	-7.9%	u
CCN(C(=O)COC(=O)c1cc2c(s1)CCCCC2)C1CCS(=O)(=O)C1 (stereo unspecified)	-3.8%	2.5	-3.5	x	-11.9%	-16.8%
FC(F)(F)c1cc(Oc2ccc(Cl)cc2)ncc1-c1nnc(-c2ccc(Cl)cc2)o1	2.1%	-4.1	8.8	12.1%	i	2.6%
CC(C)NC(=S)NNc1nc2ccccc2s1	-4.2%	-3.2	-66.5*	-11.4%	0.0%	-14.8%
CCCCCCCCCC[n+]1cccc2c3ccccc3ccc21	2.2%	-9.3	-13.9	10µM*	5.6%	-10.8%
O=C(c1ccc(S(=O)(=O)N2CCOCC2)cc1)N(c1ccc(F)cc1)C1C=CS(=O)(=O)C1 (stereo unspecified)	-4.2%	-1.3	x	2.8%	x	-29.7%
O=C1ON=C(c2ccccc2)/C1=C/c1cccnc1	-3.0%	1.1	2.4	0.9%	-5.7%	-5.7%
CNc1n[nH]c(=S)s1	5.7%	-1.0	-57.4*	-10.4%	-4.3%	u
CCCCCCCCCCCCN1C/C(=C\C(=O)OCC)c2ccccc2S1(=O)=O	48.6%	-1.5	15.7	x	-8.3%	-18.7%
O=C(c1ccco1)N1CCN(C(c2ccc(F)cc2)c2nnnn2CC2CCCO2)CC1 (stereo unspecified)	-2.1%	-17.4	-9.0	-12.4%	-3.0%	-4.7%
O=C(NNc1nc2ccccc2s1)c1ccc(F)cc1	5.5%	3.0	3.8	-7.2%	-9.3%	2.7%
Cn1c(N)c(C(=O)COC(=O)c2cc(-c3ccco3)nc3ccccc23)c(=O)n(C)c1=O	x	u	-77.5*	-2.3%	-23.9%	-26.1%
CN(C)c1ccc(CNC(=O)/C=C/[C@H]2O[C@@H](n3cnc4c(NC(=O)c5ccccc5)ncnc43)[C@H](O)[C@@H]2O)cc1	x	-6.3	1.8	x	x	x
CCOC(=O)C1CCC(C(=O)OCC)N1c1ccc(C=O)cc1 (stereo unspecified)	x	-1.7	-9.1	x	2.2%	x
COc1ccc2nc(N3C(=O)/C(=C/c4ccccc4)NC3=S)sc2c1	u	0.1	-62.8*	191.7%	-18.1%	u
CCOC(=O)c1cn(-c2ccc(F)c(F)c2F)c2c(F)c(F)c(F)cc2c1=O	1.4%	1.4	0.8	2.9%	i	4.5%
C/C(C=NNC(=O)c1cc(-c2ccc(C)c(C)c2)n[nH]1)=C/c1ccco1	x	-4.1	x	x	x	x
CCC(=O)N1CCc2cc(S(=O)(=O)N3CCN(c4cc(C)ccc4C)CC3)ccc21	-1.8%	-2.6	2.0	x	-7.0%	-2.2%
O=C(CSc1nc2sccc2c(=O)[nH]1)N1CCN(c2ccccc2)CC1	u	-4.6	u	x	1.5%	-17.0%
N/C(=N\OC(=O)Cc1ccccc1)c1ccccc1Cl	-0.8%	-0.1	0.7	-2.3%	-2.3%	2.5%
Cc1c(N=NC2=C(O)CCCC2=O)c(=O)n(-c2ccccc2)n1C	18.2%	-2.1	3.0	17.8µM*	i	-0.9%
NS(=O)(=O)c1cccc(NC(=O)COc2ccc([N+](=O)[O-])cc2)c1	2.7%	-0.9	2.1	-7.3%	9.1%	-7.8%
Cc1ccc(S(=O)(=O)N(C)CC(=O)NNC(=O)CCS(=O)(=O)c2ccccc2)cc1	3.3%	-4.2	2.5	x	-4.5%	-2.9%
SMILES	Pin1 inhibitor	PI4K2A inh	PI5P4K alpha inh	RGS12 GoLoco inh	Tb PGK inh	GCN5L2 inh
CN(Cc1ccccc1)C(=O)COC(=O)/C=C/c1ccco1	-2.9%	-2.4	u	0.3%	-24.7%	u
Cc1cc2c(N)cccc2nn1	u	-16.3	u	8.91µM*	-1.2%	u
O=C(c1cccc([N+](=O)[O-])c1)N1CCN(Cc2ccc3c(c2)OCO3)CC1	-1.8%	-69.3*	-0.1	-10.2%	1.7%	-17.2%
O=C(c1ccccc1)c1cc2ccc(O)cc2oc1=O	4.9%	-86.6*	x	13.8%	u	-6.1%
Cc1ccsc1C(=O)Nc1ccc(C(=O)O)cc1	6.2%	-74.0*	-9.0	-1.1%	-22.3%	-3.5%
CCOc1cccc(CNc2ccc(O)cc2)c1OCc1ccc(Cl)cc1Cl	-12.7%	-57.7*	-19.5	-3.0%	-8.4%	-0.3%
COc1cc2c(cc1OC)C(O)=CC(=O)C2=O	x	-6.7	-54.3*	x	-8.9%	x
Oc1cccc(C=Nc2cccc3ccccc23)c1O	x	-29.9	-90.3*	x	4.0%	u
CCCN(CCC)Cc1c(C(=O)N/N=C/c2c[nH]c3ccccc23)nnn1-c1nonc1N	5.8%	-3.8	-63.3*	x	-5.6%	-18.0%
CCN=C1S/C(=C\c2ccc(OCC)c(OC)c2)C(=O)N1CC	u	-5.9	-7.9	1.0%	-2.5%	-9.1%
Cc1c(Cl)cccc1Nc1ccccc1C(=O)O	-3.9%	-0.3	11.1	28.2µM*!	-8.2%	-11.7%
O=C1c2cccc3c([N+](=O)[O-])c(O)cc(c23)C(=O)N1Nc1ccccc1	u	0.6	-60.8*	23.2%	-9.6%	-0.1%
N#CC1C(=O)NC(=O)C(C#N)C12CCCC2 (stereo unspecified)	x	-6.9	-51.1*	x	x	x
CCCCn1c(N)c(N(CC)C(=O)COc2ccc(C#N)cc2)c(=O)[nH]c1=O	-1.8%	7.0	-1.9	x	-6.3%	1.8%
CC(NC(=O)OC(C)(C)C)C(=O)Oc1cc2oc(=O)cc(-c3ccccc3)c2cc1Cl (stereo unspecified)	-3.3%	-0.2	-69.2*	4.2%	3.4%	-19.3%
O=c1[nH]c2cnccc2n1-c1ccccc1	-4.6%	0.9	2.0	2.8%	-1.7%	1.0%
CCOc1ccc(NC(=O)CN(C)C(=O)c2cc(-c3ccco3)nc3ccccc23)cc1OCC	-1.9%	-0.5	0.8	x	-2.8%	x
Cc1ccc(-n2c(C)cc(/C=N/Nc3ccc([N+](=O)[O-])cn3)c2C)cc1	16.8%	9.1	-3.9	3.55µM*	-9.4%	-3.9%
